Data reported in PubChem BioAssay AID1159580 (chemical genetic matrix, 2015).
Where “and” joins values, the source holds several entries; their conditions need not be identical. Equal values may be shown once. About 2,000 (36%) of roughly 5,500 compounds were called active. Not shown: some 18% with an inconclusive outcome. No stated cut-off is given here; in the data, active means normalized growth mostly below about 0.91 (no sharp cut-off); inconclusive means no clear call, values can overlap the other calls; inactive means mostly above about 0.92. The list shows a part of the results.

Assay: chemical genetic growth profiling, strain panel (AID 1159580);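 further: tested at 20 µM; growth read once vehicle control cultures reached saturation at 30 °C; 1 = growth at the plate median or of vehicle wells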
Conditions: S. cerevisiae deletion strains, growth OD

Measured: normalized growth

S=c1nc[nH]c2nc[nH]c12
inactive: locus YAL013W, strain DEP1, stronger effect = lower value 0.996 | locus YAL021C, strain ccr4, stronger effect = lower value 1.02 | locus YAL026C, strain drs2, stronger effect = lower value 0.991 | locus YAL030W, strain snc1, stronger effect = lower value 1.02 | locus YBL061C, strain skt5, stronger effect = lower value 1.02 | locus YBR009C, strain hhf1, stronger effect = lower value 0.997 | locus YBR021W, strain FUR4, stronger effect = lower value 0.997 | locus YBR023C, strain chs3, stronger effect = lower value 1.02 | locus YBR171W, strain sec66, stronger effect = lower value 0.976 | locus YBR229C, strain ROT2, stronger effect = lower value 1 | locus YBR231C, strain swc5, stronger effect = lower value 1.02 | locus YBR279W, strain paf1, stronger effect = lower value 1 | locus YCL011C, strain gbp2, stronger effect = lower value 0.972 | locus YCL016C, strain dcc1, stronger effect = lower value 1.01 | locus YCL029C, strain bik1, stronger effect = lower value 0.976 | locus YCL069W, strain vba3, stronger effect = lower value 0.964 | locus YCR088W, strain abp1, stronger effect = lower value 0.977 | locus YDL005C, strain med2, stronger effect = lower value 0.988 | locus YDL035C, strain GPR1, stronger effect = lower value 1 | locus YDL040C, strain nat1, stronger effect = lower value 1.02 | locus YDL074C, strain BRE1, stronger effect = lower value 1 | locus YDL101C, strain DUN1, stronger effect = lower value 0.996 | locus YDL134C, strain PPH21, stronger effect = lower value 1.01 | locus YDL185W, strain tfp1, stronger effect = lower value 0.964 | locus YDL192W, strain arf1, stronger effect = lower value 0.974 | locus YDR001C, strain nth1, stronger effect = lower value 0.972 | locus YDR069C, strain doa4, stronger effect = lower value 1.02 | locus YDR101C, strain arx1, stronger effect = lower value 1 | locus YDR137W, strain rgp1, stronger effect = lower value 1.02 | locus YDR150W, strain NUM1, stronger effect = lower value 0.999 | locus YDR159W, strain sac3, stronger effect = lower value 0.985 | locus YDR162C, strain NBP2, stronger effect = lower value 0.996 | locus YDR195W, strain ref2 0.992 | locus YDR297W, strain sur2, stronger effect = lower value 1.02 | locus YDR318W, strain mcm21, stronger effect = lower value 0.977 | locus YDR334W, strain swr1, stronger effect = lower value 1.05 | locus YDR335W, strain msn5, stronger effect = lower value 1.01 | locus YDR388W, stronger effect = lower value 0.999 | locus YDR392W, strain spt3, stronger effect = lower value 1.01 | locus YDR502C, strain sam2, stronger effect = lower value 0.991 | locus YEL003W, strain gim4, stronger effect = lower value 0.963 | locus YEL037C, strain rad23, stronger effect = lower value 0.977 | locus YEL061C, strain CIN8 (second series), stronger effect = lower value 0.992 | locus YEL061C, strain CIN8, stronger effect = lower value 0.991 | locus YER015W, strain faa2, stronger effect = lower value 1.01 | locus YER016W, strain bim1, stronger effect = lower value 1 | locus YER110C, stronger effect = lower value 0.969 | locus YER111C, strain swi4, stronger effect = lower value 0.966 | locus YER155C, strain BEM2 (second series), stronger effect = lower value 0.963 | locus YER155C, strain BEM2, stronger effect = lower value 0.99 | locus YER167W, strain BCK2, stronger effect = lower value 0.987 | locus YFR010W, strain ubp6, stronger effect = lower value 0.987 | locus YGL078C, strain dbp3, stronger effect = lower value 0.984 | locus YGL086W, strain mad1, stronger effect = lower value 1.01 | locus YGL167C, strain pmr1, stronger effect = lower value 1.01 | locus YGL173C, strain kem1, stronger effect = lower value 1 | locus YGL227W, strain vid30, stronger effect = lower value 0.975 | locus YGL240W, strain doc1, stronger effect = lower value 1.01 | locus YGL248W, strain PDE1, stronger effect = lower value 0.995 | locus YGL253W, strain hxk2, stronger effect = lower value 1.02 | locus YGR078C, strain PAC10, stronger effect = lower value 1 | locus YGR135W, strain pre9, stronger effect = lower value 0.941 | locus YGR252W, strain gcn5, stronger effect = lower value 0.979 | locus YHR013C, strain ard1, stronger effect = lower value 1.06 | locus YHR027C, strain rpn1, stronger effect = lower value 1.01 | locus YHR030C, strain SLT2, stronger effect = lower value 0.999 and 1.02 | locus YHR079C, strain IRE1 (second series), stronger effect = lower value 0.983 | locus YHR079C, strain IRE1, stronger effect = lower value 1 | locus YHR094C, strain hxt1, stronger effect = lower value 0.987 | locus YHR129C, strain ARP1, stronger effect = lower value 1 | locus YHR142W, strain chs7, stronger effect = lower value 0.999 | locus YHR200W, strain rpn10, stronger effect = lower value 0.98 | locus YIL066C, strain RNR3, stronger effect = lower value 1 | locus YIL073C, strain SPO22, stronger effect = lower value 0.934 | locus YIL125W, strain kgd1, stronger effect = lower value 0.994 | locus YIR030C, strain dcg1, stronger effect = lower value 0.974 | locus YJL092W, strain hpr5, stronger effect = lower value 0.986 | locus YJL095W, strain BCK1 (second series), stronger effect = lower value 1.01 | locus YJL095W, strain BCK1, stronger effect = lower value 0.983 and 1.02 | locus YJL115W, strain asf1, stronger effect = lower value 0.972 | locus YJL129C, strain trk1, stronger effect = lower value 0.97 | locus YJL134W, strain LCB3, stronger effect = lower value 0.984 | locus YJL154C, strain vps35, stronger effect = lower value 0.967 | locus YJL164C, strain tpk1, stronger effect = lower value 0.988 | locus YJL166W, strain qcr8, stronger effect = lower value 1.01 | locus YJL168C, strain set2, stronger effect = lower value 0.989 | locus YJL187C, strain SWE1 (second series), stronger effect = lower value 0.997 | locus YJR043C, strain POL32, stronger effect = lower value 1 | locus YJR066W, strain TOR1, stronger effect = lower value 0.975
